PubChem BioAssay (NCATS)
“And” between values parts separate entries of the source, which are not always exact repeats. Identical values can stand only once. Inconclusive results are not listed. The source made the active and inactive calls. The call rests on the fitted dose curve; in most records, active means well fitted curve in the direction sought with a large enough effect; inconclusive means small, poorly fitted or top-dose-only effect, or another doubt; inactive means no such curve, though single readings can be large; an effect the other way counts as inactive or inconclusive.

Experiments:
[1] = tested on: HEK293; experiment: Cytotoxic Profiling of Annotated Libraries Using Quantitative High-Throughput Screening (AID 1296008); conditions: Five cell lines viability, CellTiter-Glo ATP luminescence, 48-72 h; max response: hits give low values; further: nearly all actives have a fitted effect of over 60% in size
In short: (§1)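 Compounds were pin-transferred onto cells and incubated 48 or 72 hr at 37 degree Celsius, 95% humidity. CellTiter-Glo was added, plates sat 10 min at room temperature, then ATP-coupled luminescence was imaged as the viability read-out.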

[2] = tested on: HaCat; experiment: as above; conditions: Five cell lines viability, CellTiter-Glo ATP luminescence, 48-72 h; max response: hits give low values
In short: as §1

[3] = tested on: KB-3-1; experiment: as above; conditions: Five cell lines viability, CellTiter-Glo ATP luminescence, 48-72 h; max response: hits give low values
In short: as §1

[4] = tested on: MCC-13; experiment: qHTS assay to identify novel small-molecules to repurpose for Merkel cell carcinoma treatment (AID 1296009); conditions: MCC and control cell lines, CellTiter-Glo viability, 72 h; series mostly up to 46 µM; further: nearly all actives have a fitted effect of over 60% in size
In short: (§2)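 qHTS format: cells treated with library compounds in DMSO across 8 (NPC) or 11 (MIPE) concentrations. Readout after 72 hr at 37 degree celsius was CellTiter-Glo luminescence.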

[5] = tested on: MCC-26; experiment: as above; conditions: MCC and control cell lines, CellTiter-Glo viability, 72 h; series mostly up to 46 µM
In short: as §2

[6] = tested on: MKL-1; experiment: as above; conditions: MCC and control cell lines, CellTiter-Glo viability, 72 h; series mostly up to 46 µM
In short: as §2

[7] = tested on: MKL-2; experiment: as above; conditions: MCC and control cell lines, CellTiter-Glo viability, 72 h; series mostly up to 46 µM
In short: as §2

[8] = tested on: UISO; experiment: as above; conditions: MCC and control cell lines, CellTiter-Glo viability, 72 h; series mostly up to 46 µM
In short: as §2

[9] = tested on: WaGa; experiment: as above; conditions: MCC and control cell lines, CellTiter-Glo viability, 72 h; series mostly up to 46 µM
In short: as §2

[10] = tested on: NIH3T3; experiment: Cytotoxic Profiling of Annotated Libraries Using Quantitative High-Throughput Screening (AID 1296008); conditions: Five cell lines viability, CellTiter-Glo ATP luminescence, 48-72 h; max response: hits give low values; further: nearly all actives have a fitted effect of over 60% in size
In short: as §1

[11] = tested on: NIH3T3; experiment: qHTS assay to identify novel small-molecules to repurpose for Merkel cell carcinoma treatment (AID 1296009); conditions: MCC and control cell lines, CellTiter-Glo viability, 72 h; series mostly up to 44.8 µM; further: nearly all actives have a fitted effect of over 60% in size
In short: as §2

[12] = tested on: C33A; experiment: Primary qHTS to identify gynecologic anti-cancer compounds using libraries of approved drugs and bioactive compounds (AID 1345084); conditions: Gynecologic cancer cell panel viability, ATPlite luminescence, 48 h; series mostly up to 57.5 µM; further: nearly all actives have a fitted effect of over 55% in size
In short: (§3)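 Cells, 1,000 per well, plated 16 h, then exposed 48 h at 37 C to compounds. Viability by ATPlite luminescence after 15 min at room temperature.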

[13] = tested on: Es-2; experiment: as above; conditions: Gynecologic cancer cell panel viability, ATPlite luminescence, 48 h; series mostly up to 57.5 µM
In short: as §3

[14] = tested on: HeLa; experiment: as above; conditions: Gynecologic cancer cell panel viability, ATPlite luminescence, 48 h; series mostly up to 57.5 µM
In short: as §3

[15] = tested on: CRL-7250; experiment: Cytotoxic Profiling of Annotated Libraries Using Quantitative High-Throughput Screening (AID 1296008); conditions: Five cell lines viability, CellTiter-Glo ATP luminescence, 48-72 h; max response: hits give low values; further: nearly all actives have a fitted effect of over 60% in size
In short: as §1

[16] = tested on: CAOV3; experiment: Primary qHTS to identify gynecologic anti-cancer compounds using libraries of approved drugs and bioactive compounds (AID 1345084); conditions: Gynecologic cancer cell panel viability, ATPlite luminescence, 48 h; series mostly up to 57.5 µM; further: nearly all actives have a fitted effect of over 55% in size
In short: as §3

[17] = tested on: CASKI; experiment: as above; conditions: Gynecologic cancer cell panel viability, ATPlite luminescence, 48 h; series mostly up to 57.5 µM
In short: as §3

[18] = tested on: Hek293T; experiment: as above; conditions: Gynecologic cancer cell panel viability, ATPlite luminescence, 48 h, control line for the selectivity index; series mostly up to 57.5 µM
In short: as §3
On the % scale 0 is the no-effect control and ±100 the full control effect; potency means the concentration at half of the fitted maximal effect.

NC(=O)c1nnn(Cc2cc(Cl)c(C(=O)c3ccc(Cl)cc3)c(Cl)c2)c1N
active: Potency [1] 20.9 µM
inactive: max response [2] -5.54% | max response [3] -25.7% | Potency [4] | Potency [5] | Potency [6] | Potency [7] | Potency [8] | Potency [9]

NC1(C(=O)N[C@@H](CCO)c2ccc(Cl)cc2)CCN(c2ncnc3[nH]ccc23)CC1
active: Potency [1] 469 nM and 517 nM | Potency [12] 2.51 µM
inactive: max response [2] -16.7% | max response [3] -18% and -7.12% | max response [10] -1.34% | outcome [10] | Potency [4] | Potency [5] | Potency [6] | Potency [11] | Potency [13] | Potency [14]

O=C(Nc1cccc(Cl)c1)Nc1ncc(CCNc2ncnc3ccsc23)s1
inactive: Potency [7] | Potency [8]
active: Potency [1] 16.6 µM | Potency [2] 2.09 µM | Potency [6] 0.296 µM

Cn1c(=O)c(Oc2ccc(F)cc2F)cc2cnc(NC3CCOCC3)nc21
inactive: max response [15] -20.5% | max response [3] -6.47% | max response [10] -13.2% | Potency [4] | Potency [5] | Potency [6] | Potency [7] | Potency [8] | Potency [9]

CC(C)n1c(C=C[C@H](O)C[C@H](O)CC(=O)O)c(-c2ccc(F)cc2)c2ccccc21
active: Potency [15] 2.64 µM | Potency [3] 11.8 µM | Potency [10] 16.6 µM | Potency [7] 7.43 µM | Potency [8] 10.5 µM | Potency [9] 18.7 µM

CC(C)(C)c1nc(-c2cccc(NS(=O)(=O)c3c(F)cccc3F)c2F)c(-c2ccnc(N)n2)s1
inactive: max response [1] -10.3% | max response [2] -2.38% | max response [3] -15.7% and -13.9% | max response [10] -11.1% and -2.7% | Potency [4] | Potency [5] | Potency [6] | Potency [7] | Potency [8] | Potency [9] | Potency [16] | Potency [17] | Potency [14] | Potency [18]

COc1cc2nccc(Oc3ccc(NC(=O)Nc4ccc(F)cc4F)c(F)c3)c2cc1OC
inactive: max response [15] -18.7% | Potency [4] | Potency [5] | Potency [7] | Potency [8] | Potency [9]

CC(C)(C)c1[nH]cnc1C=c1[nH]c(=O)c(=Cc2ccccc2)[nH]c1=O
active: Potency [15] 0.0038 µM | Potency [3] 2.41e-05 µM | Potency [4] 0.0076 µM | Potency [7] 0.0605 µM | Potency [8] 0.0121 µM
inactive: max response [10] -78.6% | Potency [6]

Cc1[nH]c(C=C2C(=O)Nc3ccc(S(=O)(=O)N(C)c4cccc(Cl)c4)cc32)c(C)c1C(=O)N1CCN(C)CC1
active: Potency [1] 5.26 µM | Potency [10] 9.35 µM | Potency [7] 20.9 µM | Potency [9] 20.9 µM
inactive: max response [2] -0.347%

Cc1ccc(NC(=O)Nc2cc(C(F)(F)F)ccc2F)cc1Nc1ccc2c(c1)NC(=O)C2=Cc1ccc[nH]1
active: Potency [1] 11.8 µM | Potency [3] 9.35 µM | Potency [10] 16.6 µM | Potency [8] 18.7 µM
inactive: Potency [7]

O=S(=O)(NCCNCC=Cc1ccc(Br)cc1)c1cccc2cnccc12
inactive: max response [2] -0.249% | max response [10] -13.9% | Potency [5]
active: Potency [1] 7.43 µM | Potency [6] 20.9 µM | Potency [7] 5.26 µM | Potency [9] 14.8 µM

CCc1cc(-c2n[nH]c(C)c2-c2ccc3c(c2)OCCO3)c(O)cc1O
active: Potency [1] 11.8 µM | Potency [2] 7.43 µM | Potency [10] 8.33 µM
inactive: Potency [7]

COc1ccc2cc1Oc1ccc(cc1)C[C@H]1c3cc(c(OC)cc3CCN1C)Oc1c(OC)c(OC)cc3c1[C@H](C2)N(C)CC3
inactive: max response [10] -30.2% | Potency [4]
active: Potency [1] 11.8 µM

CC(C)(O)CC(=O)NCCn1ccc2ncnc(Nc3ccc(Oc4cccc(C(F)(F)F)c4)c(Cl)c3)c21
inactive: Potency [4] | Potency [5] | Potency [6] | Potency [7] | Potency [8] | Potency [9] | Potency [12] | Potency [13] | Potency [14] | Potency [18]
active: Potency [1] 16.6 µM | Potency [2] 372 nM and 3.66 µM

CN1N=C(N)c2cn([C@@H]3O[C@H](COP(=O)(O)O)[C@@H](O)[C@@H]3O)c3ncnc1c23
active: Potency [15] 1.32 µM | Potency [3] 3.72 µM | Potency [10] 0.418 µM | Potency [6] 5.9 µM | Potency [7] 5.9 µM | Potency [8] 0.469 µM | Potency [9] 0.0372 µM
inactive: Potency [5]

CCN(CCO)CCCOc1ccc2c(Nc3cc(CC(=O)Nc4cccc(F)c4)[nH]n3)ncnc2c1
inactive: max response [15] -19.9% | max response [3] -29.8% | max response [10] -28.4% | Potency [4] | Potency [5] | Potency [8] | Potency [12] | Potency [16] | Potency [13] | Potency [14] | Potency [18]

C[C@H]1[C@H](O)O[C@@H]2O[C@@]3(C)CC[C@@H]4[C@H](C)CC[C@@H]1[C@@]24OO3
inactive: max response [2] -7.84%
active: Potency [1] 3.32 µM | Potency [3] 20.9 µM | Potency [6] 16.6 µM | Potency [7] 10.5 µM | Potency [8] 2.96 µM | Potency [9] 9.35 µM

COc1cc2nc(-c3cc(F)ccc3O)nc(N[C@@H]3CNC[C@@H]3C(C)(C)O)c2cc1OC
active: Potency [1] 14.8 µM | Potency [2] 26.4 µM | Potency [3] 16.6 µM | Potency [4] 20.9 µM | Potency [7] 9.35 µM
